Bioassay records deposited in PubChem BioAssay by National Center for Advancing Translational Sciences (NCATS).
Hits are enriched below; roughly 10% of the tested compounds scored in any of these assays.
HEK293 tox: HEK 293 cell cytotoxicity | AID 1345083 | Potency, µM (series often up to 115 µM), most hits filed as inhibitors | 6.6% of 94,000 active | HEK 293 viability, ATP luminescence (CellTiter-Glo), 48-72 h; also: nearly all actives have a fitted effect of over 60% in size
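Viability of HEK 293 cells, plated at 250 cells/well, was judged by cellular ATP after compound treatment for 48 or 72 hr. Luminescence was imaged 10 min after CellTiter-Glo addition at room temperature.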
FLuc inh: Photinus pyralis luciferase inhibition | P08659 | 2.5% of 76,000 active | purified P. pyralis luciferase, luminescence, biochemical | AID 1347043 | Potency, µM (series often up to 115 µM), usual class: inhibitors; also: nearly all actives have a fitted effect of over 65% in size
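Luminescence read by CCD imager after adding enzyme (10nM final) to wells holding compound, titrated in qHTS. Substrates 10uM each D-luciferin and ATP; buffer 50mM Tris acetate pH 7.5, 10mM Mg acetate, Tween-20, BSA.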
GPT2 inhibitor: blocks human glutamate pyruvate transaminase 2; 0.25% of 100,000 active; Potency, µM (titrated, usually from 57.7 µM), most hits filed as inhibitors; Q8TD30; AID 1671188; Recombinant GPT2, coupled pyruvate oxidase/HRP Amplex Red fluorescence; also: nearly all actives have a fitted effect of over 60% in size
Target sequence (Q8TD30 whole entry, looked up): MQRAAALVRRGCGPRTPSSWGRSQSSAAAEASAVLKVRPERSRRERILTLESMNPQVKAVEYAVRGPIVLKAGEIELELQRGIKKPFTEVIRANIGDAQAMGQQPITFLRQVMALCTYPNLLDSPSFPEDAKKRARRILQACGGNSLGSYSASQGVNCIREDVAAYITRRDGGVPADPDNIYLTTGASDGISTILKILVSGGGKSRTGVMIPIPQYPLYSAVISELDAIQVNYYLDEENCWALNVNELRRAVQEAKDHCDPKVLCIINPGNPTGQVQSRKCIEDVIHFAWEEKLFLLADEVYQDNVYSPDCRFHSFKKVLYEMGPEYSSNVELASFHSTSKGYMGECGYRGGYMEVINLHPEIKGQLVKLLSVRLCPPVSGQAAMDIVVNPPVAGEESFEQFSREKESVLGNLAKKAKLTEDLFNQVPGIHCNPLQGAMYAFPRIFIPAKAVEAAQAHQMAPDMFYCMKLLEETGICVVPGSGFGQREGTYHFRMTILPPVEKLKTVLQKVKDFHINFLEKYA
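Recombinant GPT2 (10ng/uL) with 250uM a-KG and 2mM L-alanine, 30 min at room temperature, in HEPES pH 7.5 buffer. Pyruvate detected by pyruvate oxidase/HRP/Amplex Red fluorescence after 30 min in the dark; AOA (50uM) as positive control.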
NIH3T3 tox: NIH 3T3 cell cytotoxicity; Potency, µM (series often up to 96.7 µM), hits mostly inhibitors; 4.3% of 94,000 active; AID 1345082; NIH 3T3 viability, CellTiter-Glo ATP luminescence, 48-72 h; also: nearly all actives have a fitted effect of over 55% in size
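Luminescent ATP readout (CellTiter-Glo, 10 min RT) after 48 or 72 hr compound exposure of NIH 3T3 cells seeded at 400 cells/well in 1536-well format; quantitative HTS.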
NPR1 antag: blocks ANP-stimulated signaling of human Npr1 receptor; P16066; HEK293 hNpr1 GloSensor cGMP, ANP-stimulated luminescence; Potency, µM (top dose mostly 46.3 µM), usual class: inhibitors; 1.6% of 76,000 active; AID 1347048; calls by dose curve; also: nearly all actives have a fitted effect of over 60% in size
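HEK293 cells stably expressing human Npr1 and cGMP GloSensor pGS-40F, loaded 2 h with 2% GloSensor reagent, given compound 30 min at room temperature. Luminescence read before and 20 min after 0.1 nM hNppA.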
Hits are given with their value; i = inactive; ? = inconclusive; nt = not tested or not shown; ! = not active in a repeat; [ ] = another dose, or the depositor's remark. Unless noted, calls follow the shape of the dose curve; as a rule, active = well fitted curve in the direction sought with a large enough effect; inconclusive = small, poorly fitted or top-dose-only effect, or another doubt; inactive = no such curve, though single readings can be large; an effect the other way counts as inactive or inconclusive.

SMILES	HEK293 tox	FLuc inh	GPT2 inhibitor	NIH3T3 tox	NPR1 antag
CN(Cc1ccc(-c2ccccc2)cc1)Cc1ccccn1	50µM	50µM	i	?	i
COc1ccc(C(=O)N2CCC(N3C(=O)c4c(c(C)nn4-c4ccccc4)C3C3CC3)C2)cc1 (stereo not given)	45µM	nt	nt	?	nt
COc1ccccc1-c1ccc(CN2CCCCC2C(=O)NCc2ccc(C(F)(F)F)cc2)cc1 (stereo not given)	?	nt	i	?	nt
CCc1ccc(C(=O)N2CCCC(c3nccn3Cc3ccncc3)C2)s1 (stereo not given)	?	i	i	?	i
Cc1cccc(-c2cccc(NC(=O)C3CCCN(C(=O)c4cccc(C)n4)C3)c2)c1 (stereo not given)	?	25µM	i	?	i
Cc1ccsc1CN(C)C(=O)C1CCCN(C2CCN(C(=O)C3CC3)CC2)C1 (stereo not given)	i	i	i	i	i
COc1cccc(-c2ccc3c(n2)CN(Cc2ccc(F)cc2)C(=O)CO3)c1	89µM	i	i	?	?
COc1cccc(-c2cc(C3CCN(C(=O)Nc4ccc5c(c4)OCCO5)CC3)[nH]n2)c1	?	25.1µM	i	39.8µM	?
COc1cccc(-c2ccc(CN3CCCC3C(=O)NCc3ccc(C(F)(F)F)cc3)cc2)c1 (stereo not given)	35µM	nt	i	?	nt
O=C(Cc1ccc(N(Cc2cccc(F)c2)C(=O)c2ccco2)cc1)NCc1ccccc1	?	i	i	?	i
O=C(NCC1CCC(=O)N(Cc2ccccc2)CC1)C1CCCC1 (stereo not given)	i	nt	i	i	nt
O=C1NC2(CN(Cc3ccccc3C(F)(F)F)C2)Oc2ccccc21	39.8µM	i	i	?	i
CCCNC(=O)[C@@H]1Cc2cn(Cc3nccn3C)c3cccc(c23)[C@H](CC(C)C)N1	45µM	i	i	100µM	i
O=C(c1ccncc1)N1CCC(Oc2ccccc2-c2nc(-c3ccccc3)no2)C1 (stereo not given)	40µM	?	i	?	i
CCN1c2cc(C(=O)Nc3ccc(C)c(C)c3)ccc2C(=O)N2CCCCC21 (stereo not given)	28µM	i	i	28µM	i
CCOC(=O)C1CCN(C(=O)c2ccc3c(c2)N(CC)C2CCCCCN2C3=O)CC1 (stereo not given)	?	i	i	i	?
CCN1c2cc(C(=O)NCc3cccc(Br)c3)ccc2C(=O)N2CCCCC21 (stereo not given)	31.6µM	i	i	?	i
CC(=O)N1CCC(O)(c2csc(CN3CCN(C)CC3)n2)CC1	i	i	i	i	i
CCc1c(-c2nc(C3CCOC3)no2)[nH]c2ccccc12 (stereo not given)	?	i	i	?	i
Cc1ccc(-c2ccc(CCC(=O)N[C@@H]3CCOC[C@H]3OCC(=O)O)o2)cc1	i	25µM	i[11.5 µM]	i	i
C=CCN1C[C@H]2COc3c(OCC)cccc3[C@H]2N(C(=O)OC)CCC1=O	i	nt	nt	?	nt
CCOC(=O)[C@@H]1CN(C(=O)OCC(C)C)[C@H]2c3ccc(OC)cc3O[C@@H]12	i	nt	nt	40µM	nt
CCCCn1c(=O)c(C(=O)NCCOC)nc2cccnc21	i	nt	i	i	nt
COc1cccc(-c2ccc(CN3CCCC(N[S+](=O)([O-])c4cccs4)C3)cc2)c1 (stereo not given)	13µM	nt	i	32µM	nt
COCc1ccc2c(c1)c(OC(C)(C)C(=O)Nc1cccnc1)nn2Cc1ccccc1	?	i	i	?	i
SMILES	HEK293 tox	FLuc inh	GPT2 inhibitor	NIH3T3 tox	NPR1 antag
COc1ccc(Nc2ccnc(N3CCN(C(=O)Nc4ccc(Cl)cc4)CC3)n2)cc1	?	nt	i	i	nt
CCOC(=O)C[C@@H]1C[C@@H](C(C)C)[C@H](CNS(=O)(=O)c2ccccc2)C=C1C	63µM	i	i	?	?
O=C(COc1ccc(F)cc1)Nc1cnc(-c2ccccc2)nc1	i	i	i	i	i
CN(C)C[C@@H]1CN(Cc2cccnc2)C[C@H]1NC(=O)c1ccc(Cl)s1	?	i	i	?	i
CN1CCC(N(Cc2ccccc2)[C@@H]2C[C@@H]3CO[C@H](c4ccccc4)C[C@@H]3C2)CC1	?	nt	nt	14µM	nt
O=C(NCc1ccccc1)c1ccccc1OC1CN(Cc2ccncc2)C1	39.8µM	i	i	?	i
